SMILES strings stand for the structures. Results filed as inconclusive are left out. Activity calls are given as the source filed them. Rule for the calls: active = hit-call score of the fitted dose curve at least 0.9, where 1 is the maximum; inconclusive = response in the unintended direction; inactive = score below 0.9.

The nature of the experiment: Tanguay_ZF_120hpf_EYE_legacy: (Legacy) Oregon State University Tanguay Lab 120 Hour Post-fertilization zebrafish Assay for Eye Malformation (AID 2283636).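 Note: binary presence or absence of eye malformation scored by brightfield in 120 hpf larvae.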 The method, boiled down: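 Static waterborne exposure of dechorionated zebrafish embryos (strain Tropical 5D), 6 to 120 hpf, sealed plates at 28C, 0.64% DMSO vehicle. Eye malformation is scored as a binary endpoint, with gain of signal analysed relative to DMSO.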
Consider `O=c1n(CC2CO2)c(=O)n(CC2CO2)c(=O)n1CC1CO1` (configuration not stated), for which the compound was called inactive. Still for that read-out and setting: the same measure for `C1N2CN3CN1CN(C2)C3`: “inactive”; for `CC(C)CC(C)(O)C#CC(C)(O)CC(C)C` (configuration not stated): “inactive”. In the case of `O=C1OC(=O)C2C3C=CC(C3)C12` (configuration not stated), the outcome was inactive. The same measure, in the same setting: as for `COC(=O)c1ccccc1O`, the entry is “inactive”.

What is called AC50 is the concentration giving half of the maximal activity seen. As to `Oc1ccc2c(c1)-c1ccccc1C2`, the AC50 is 48 µM (active). Turning to `CCC(C)(C)C(=O)O[C@H]1C[C@@H](C)C=C2C=C[C@H](C)[C@H](CC[C@@H]3C[C@@H](O)CC(=O)O3)[C@H]21`, the AC50 is 0.737 µM (active). For the compound `O=C(OC[C@H]1O[C@@H](OC(=O)c2cc(O)c(O)c(OC(=O)c3cc(O)c(O)c(O)c3)c2)[C@H](OC(=O)c2cc(O)c(O)c(OC(=O)c3cc(O)c(O)c(O)c3)c2)[C@@H](OC(=O)c2cc(O)c(O)c(OC(=O)c3cc(O)c(O)c(O)c3)c2)[C@@H]1OC(=O)c1cc(O)c(O)c(OC(=O)c2cc(O)c(O)c(O)c2)c1)c1cc(O)c(O)c(OC(=O)c2cc(O)c(O)c(O)c2)c1`, the result was inactive.

For the compound `Cc1[nH]cnc1C[C@H]1CCc2c(C)c3ccccc3n2C1=O`, the call was inactive. Regarding `CC(=O)OC[C@H]1O[C@@](COC(C)=O)(O[C@H]2O[C@H](COC(C)=O)[C@@H](OC(C)=O)[C@H](OC(C)=O)[C@H]2OC(C)=O)[C@@H](OC(C)=O)[C@@H]1OC(C)=O`, the outcome was inactive. Turning to `COc1ccc(-n2nc(C(F)F)cc2-c2ccc(S(C)=O)cc2)cc1` (configuration not stated), the AC50 was 51.6 µM (active). For the compound `CC(=O)OCCC(C)C`, the result was inactive.

Source of the values: PubChem BioAssay (EPA / NIEHS).
